High-throughput results as filed in PubChem BioAssay.
Rows were chosen to be rich in hits. Some 6.2% of all compounds tested hit in one or more screens of this group.
LASV entry inh – Lassa virus entry inhibition; Lassa virus pseudotype entry inhibition, cell reporter; Potency, µM (top dose mostly 37.9 µM), usual class: inhibitors; hit rate 1.2% among 300,000; AID 540256; calls by dose curve; tested in HEK293 cells; further: nearly all actives have a fitted effect of over 50% in size
HCMV antiviral – inhibitors of human cytomegalovirus; HFF cells, HCMV-luciferase reporter, 72 h; stronger effect = lower value; activity change, negative = inhibition, % at 57.5 µM; hit rate 4.5% among 410,000; in the data active means activity change below about -60%; inconclusive means no clear call, values can overlap the other calls; inactive means above about -39%
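Screen run at 2 compound doses on HFFs infected with reporter HCMV, MOI 1 PFU/cell. Luciferase activity from cell lysates at 72 h post infection gave inhibition relative to buffer-only and Salinomycin wells.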
Marburg entry inh – Marburg virus entry inhibition | Marburg virus pseudotyped entry inhibition, cell reporter | hit rate 1.8% among 300,000 | Potency, µM (titrated, usually from 37.8 µM), actives largely listed as inhibitors; calls by dose curve; tested in HEK293 cells
FMDV inh – antivirals against foot and mouth disease virus. Potency, µM (titrated, usually from 57.9 µM), actives largely listed as inhibitors. FMDV antiviral cell-based qHTS. hit rate 1.2% among 410,000. AID 1159524; calls by dose curve; tested in HEK293T cells; further: read-out not given here; nearly all actives have a fitted effect of over 45% in size
Large screens that a line does not name were inactive.

Cc1c(Cl)cccc1-n1c(SCC(=O)NCc2ccccc2)nc2n[nH]c(C)c2c1=N	HCMV antiviral -61 (no result: Marburg entry inh)
Nc1c(Br)cc(Br)c2c1-c1ccc([N+](=O)[O-])cc1C2	HCMV antiviral -80
CC(C)(C)c1ccc(OCc2ccc(C(=O)N3CCOCC3)o2)cc1	LASV entry inh 7.9µM, HCMV antiviral -71, Marburg entry inh inconclusive
Cc1cc(O)c(C)c(O)c1C(=O)O	none (no result: LASV entry inh, HCMV antiviral, Marburg entry inh)
CC1(C(=O)O)CCCN1C(=O)c1cc2ccccc2s1 (stereo unspecified)	none (no result: LASV entry inh, Marburg entry inh)
Cc1cc(C)cc(OCC(=O)N2CCC(c3nc4ccccc4o3)CC2)c1	none
O=C(NCc1ccccn1)[C@@H]1CCCN1C(=O)[C@@H]1CCCN1C(=O)c1c(F)cccc1F	none (no result: LASV entry inh, Marburg entry inh)
COc1ccc(-c2nc(CNS(=O)(=O)c3ccc(F)cc3)cs2)cc1	LASV entry inh inconclusive, HCMV antiviral -73, FMDV inh inconclusive
CC(NNC(=S)N1CCN(c2ccccn2)CC1)c1nccc2ccccc12 (stereo unspecified)	LASV entry inh inconclusive, HCMV antiviral -98, Marburg entry inh inconclusive
CCC(C)n1ncn(-c2ccc(N3CCN(c4ccc(O)cc4)CC3)cc2)c1=O (stereo unspecified)	LASV entry inh inconclusive, HCMV antiviral inconclusive, FMDV inh inconclusive
O=C(N/N=C/c1sc(N2CCOCC2)nc1-c1ccccc1)c1ccc(O)cc1	LASV entry inh inconclusive
COc1cc(OC)cc(C(=O)Nc2nc3ccccc3[nH]2)c1	LASV entry inh inconclusive
Cc1[nH]nc2nc(SCC(=O)NCCC3=CCCCC3)n(-c3ccc(Br)cc3)c(=N)c12	HCMV antiviral -78 (no result: LASV entry inh, Marburg entry inh)
Cc1ccc(Cn2c(SCc3ccc(C(=O)NC4CCCCC4)cc3)nc3ccncc32)cc1	HCMV antiviral inconclusive, FMDV inh inconclusive (no result: LASV entry inh)
CCCCCCCCCCCCCCCC[N+](C)(C)CC	HCMV antiviral -96.0 (no result: LASV entry inh, Marburg entry inh)
O=C(c1ccc(COc2ccc(F)cc2)o1)n1cccn1	HCMV antiviral -104
CCC(=O)OCCn1c(=O)c2cc3c(=O)n(CCOC(=O)CC)c(=O)c3cc2c1=O	none
CCCNS(=O)(=O)c1ccc(OCC(=O)N2CCN(Cc3ccccc3)CC2)cc1	LASV entry inh 18.3µM, Marburg entry inh inconclusive
CCCCn1c(NC(=O)c2ccccc2Cl)c(C#N)c2nc3ccccc3nc21	HCMV antiviral -60.5, Marburg entry inh 20.6µM
CCOC(=O)Cn1c(-c2ccccc2)nc2ccccc2c1=O	HCMV antiviral -95
Cc1cc(/C=N/NC(N)=S)c(C)n1-c1ccc(Br)cc1	LASV entry inh inconclusive, Marburg entry inh inconclusive
COc1ccc(NC(=O)N2CCC3(CC2)CCN(C(=O)c2cccc(F)c2)CC3)cc1	none (no result: LASV entry inh, HCMV antiviral, Marburg entry inh)
Cc1ccc2occ(/C=N/NC(=O)[C@@H](N)Cc3ccccc3)c(=O)c2c1	HCMV antiviral -84
O=C(COc1ccc(S(=O)(=O)N2CCCCC2)cc1)N1CCOCC1	none
CC(Nc1nc(-c2ccc(F)cc2)cs1)c1nc2cc(Cl)c(N3CCCCC3)cc2n1CCCO (stereo unspecified)	HCMV antiviral -65 (no result: LASV entry inh, Marburg entry inh)
N=c1c2c(ncn1Cc1ccco1)Oc1ccc3ccccc3c1C2c1ccccc1 (stereo unspecified)	LASV entry inh inconclusive, Marburg entry inh 9.2µM, FMDV inh inconclusive
CCOc1ccccc1N(CC(=O)Nc1cccc(OC)c1)S(=O)(=O)c1ccccc1	LASV entry inh inconclusive, HCMV antiviral -106.9, Marburg entry inh inconclusive
CCCCCC[N+](C)(C)CCSSCC[N+](C)(C)CCCCCC	none (no result: LASV entry inh, Marburg entry inh)
Cc1cc(C)n(CC(=O)N2CCC(n3c(C(C)C)nc4cccnc43)CC2)n1	none (no result: LASV entry inh, HCMV antiviral, Marburg entry inh)
CC(=O)Nc1ccc(NC(=O)Cn2c(=O)n(-c3ccc(C)cc3)c(=O)c3oc4ccccc4c32)cc1	LASV entry inh inconclusive, HCMV antiviral -65, Marburg entry inh inconclusive
COc1ccc(CC(=O)N2CCN(c3cccc(C)c3C)CC2)cc1	none (no result: LASV entry inh, Marburg entry inh)
CCN1C(Nc2ccccc2)=NC[C@@H]1Cc1ccccc1	none (no result: LASV entry inh, Marburg entry inh)
COc1ccc(N(C)S(=O)(=O)c2cccc(C(=O)Nc3ccc(N4CCOCC4)cc3)c2)cc1	FMDV inh inconclusive (no result: LASV entry inh, Marburg entry inh)
CNC(=O)c1ccc(NC(=O)c2cc(S(=O)(=O)N(C)C)ccc2N2CCCC2)cc1	HCMV antiviral -100 (no result: LASV entry inh, Marburg entry inh)
CCOc1ccccc1N(CC(=O)Nc1ccccc1F)S(=O)(=O)c1ccccc1	HCMV antiviral -104.4 (no result: LASV entry inh, Marburg entry inh)
CCOC(=O)c1c(C)[nH]c(C(=O)N/N=C\c2ccccc2Cl)c1C	LASV entry inh inconclusive, HCMV antiviral -99
O=C(O)c1ccc(COc2ccc3ccccc3c2)o1	none (no result: LASV entry inh, Marburg entry inh)
COC(=O)C1CCCCN1Cc1ccc2c(c1)CN(C(=O)c1csc(-c3cccs3)n1)CCO2 (stereo unspecified)	none (no result: LASV entry inh, HCMV antiviral, Marburg entry inh)
COc1ccc(C2C3=C(CC(C)(C)CC3=O)Oc3ncn(Cc4ccco4)c(=N)c32)cc1 (stereo unspecified)	LASV entry inh inconclusive, Marburg entry inh inconclusive, FMDV inh 28.2µM
COc1ccc(N2CCN(C(=O)COC(=O)CNC(=O)c3ccc(Cl)cc3Cl)CC2)cc1	none
COC(=O)c1ccc(NCc2cc(O)ccc2O)cc1O	LASV entry inh 20µM, Marburg entry inh inconclusive, FMDV inh inconclusive
Cc1cccc(NC(=S)N2CCN(c3ccccn3)CC2)c1	none (no result: LASV entry inh, Marburg entry inh)
CC(=O)N1CCc2cc(S(=O)(=O)NCCC(=O)N3CCN(Cc4ccccc4)CC3)ccc21	LASV entry inh inconclusive, HCMV antiviral -66.1, FMDV inh inconclusive
CCOC(=O)c1[nH]c2ccc(OC)cc2c1NC(=S)N1CCN(c2ccc(F)cc2)CC1	Marburg entry inh inconclusive
COc1ccccc1Nc1c2c(nc3ccc(N)cc13)CCCC2	none (no result: LASV entry inh, Marburg entry inh)
COCCN1CCN(C(=O)c2cnn(-c3nccc(-c4ccco4)n3)c2C(C)C)CC1	none (no result: LASV entry inh, HCMV antiviral, Marburg entry inh)
COc1ccc(OC)c(NC(=O)CSc2nc3n[nH]c(C)c3c(=N)n2-c2cccc(Cl)c2C)c1	HCMV antiviral inconclusive, Marburg entry inh 18µM, FMDV inh inconclusive
Cc1cc(Br)cn2c(Cc3ccsc3)c(-c3ccc(Cl)cc3)nc12	none (no result: LASV entry inh, HCMV antiviral, Marburg entry inh)
CCOC(=O)c1c(C)[nH]c(C(=O)OCC(=O)Nc2sccc2C(N)=O)c1C	LASV entry inh inconclusive, HCMV antiviral -68, Marburg entry inh 2.2µM, FMDV inh 16µM
CS(=O)(=O)N(CC(=O)N1CCN(Cc2ccc3c(c2)OCO3)CC1)Cc1ccc(Cl)cc1	LASV entry inh 9.2µM, HCMV antiviral -83.7, FMDV inh inconclusive
Fc1cccc(NC(=S)N2CCN(c3ccccn3)CC2)c1	LASV entry inh 13µM
Cc1ccc(NC(=O)CN(C)S(=O)(=O)c2cnc[nH]2)cc1	none
Cc1ccc(C(=O)Nc2nc(-c3nnn(-c4cccc(C(F)(F)F)c4)c3C)ns2)cc1	none (no result: Marburg entry inh)
O=C(/C=C/[C@H]1O[C@@H](n2ccc(=O)[nH]c2=O)[C@H](O)[C@@H]1O)NCc1ccc2c(c1)OCO2	none (no result: LASV entry inh, Marburg entry inh)
COc1ccc(C(=O)Nc2ccc(N3CCCCCC3)cc2)cc1S(=O)(=O)N1CCOCC1	HCMV antiviral -86 (no result: LASV entry inh, Marburg entry inh)
COc1ccc(CNc2cccc3[nH]c(C(F)(F)F)nc23)cc1	none
COc1ccc(C(=O)Nc2ccc3nc4c(c(Nc5ccccc5OC)c3c2)CCCC4)c(OC)c1	Marburg entry inh 2.5µM
O=C(c1ccc(CSc2nc3ccncc3n2Cc2ccc(F)cc2)cc1)N1CCCCCC1	none
CC(=O)c1ccc(NC(=O)COc2ccccc2-c2nc(C)no2)cc1	none
O=S(=O)(/C=C/c1ccccc1)N1CCC(n2c(C3CCCO3)nc3cccnc32)CC1 (stereo unspecified)	none (no result: LASV entry inh, HCMV antiviral, Marburg entry inh)
CCOP(=O)(OCC)c1cccc(O)c1	HCMV antiviral -65.0
N#Cc1c(NC(=O)c2ccccc2Cl)n(Cc2ccccc2)c2nc3ccccc3nc12	LASV entry inh inconclusive, HCMV antiviral -70.3
